miR-21 act = qHTS Assay for Modulators of miRNAs and/orActivators of miR-21; HeLa miR-21 FLuc reporter, luciferase, 48 h; Potency, µM (highest dose often 38.3 µM), without a hit: at the highest dose activity change, positive = activation, most hits filed as activators; 340,000 tested, under 10 active; AID 2288, 2010;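 also: % of control where 0% means no effect; miR-21 action dims this reporter so a rising signal means less miR-21 action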
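Compounds were titrated across several concentrations (up to approximately 40 uM) and incubated 48 hours with HeLa miR-21-FLuc reporter cells (miR-21 target sequence downstream of FLuc, endogenous miR-21). Readout was firefly luciferase luminescence after lytic detection reagent.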
JMJD2E inh = qHTS Assay for Inhibitors of Human Jumonji Domain Containing 2E (JMJD2E). Lysine-specific demethylase 4E (Homo sapiens), B2RXH2. JMJD2E catalytic domain, FDH-coupled NADH fluorescence (FDH is formaldehyde dehydrogenase). Potency, µM (series often up to 57.1 µM), for the others: at the highest dose activity change, negative = inhibition, most hits filed as inhibitors. 230,000 tested, 1.6% active. AID 2147, 2009; active = well fitted inhibition curve with a large enough effect, not every such curve was filed as active; inconclusive = small, poorly fitted or top-dose-only effect, or another doubt; inactive = no such curve, though single readings can be large or run the other way;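 also: potency is read from the fitted curve at half-maximal effect; 0% = wells with enzyme and -100% = buffer wells without enzyme; nearly all actives have a fitted effect of over 50% in size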
ALDH1A1 inh = qHTS Assay for Inhibitors of Aldehyde Dehydrogenase 1 (ALDH1A1); Aldehyde dehydrogenase 1A1 (Homo sapiens), P00352; Purified ALDH1A1, NADH fluorescence, propionaldehyde substrate; Potency, µM (highest dose often 75.3 µM), for inactives: at the highest dose activity, negative = inhibition, hits mostly inhibitors; 220,000 tested, 7.3% active; AID 1030, 2008; active = well fitted inhibition curve with a large enough effect, not every such curve was filed as active; inconclusive = small, poorly fitted or top-dose-only effect, or another doubt; inactive = no such curve, though single readings can be large or run the other way;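 also: potency is read from the fitted curve at half-maximal effect; plate controls were no enzyme wells and a reference inhibitor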
Target sequence (P00352 whole entry, looked up): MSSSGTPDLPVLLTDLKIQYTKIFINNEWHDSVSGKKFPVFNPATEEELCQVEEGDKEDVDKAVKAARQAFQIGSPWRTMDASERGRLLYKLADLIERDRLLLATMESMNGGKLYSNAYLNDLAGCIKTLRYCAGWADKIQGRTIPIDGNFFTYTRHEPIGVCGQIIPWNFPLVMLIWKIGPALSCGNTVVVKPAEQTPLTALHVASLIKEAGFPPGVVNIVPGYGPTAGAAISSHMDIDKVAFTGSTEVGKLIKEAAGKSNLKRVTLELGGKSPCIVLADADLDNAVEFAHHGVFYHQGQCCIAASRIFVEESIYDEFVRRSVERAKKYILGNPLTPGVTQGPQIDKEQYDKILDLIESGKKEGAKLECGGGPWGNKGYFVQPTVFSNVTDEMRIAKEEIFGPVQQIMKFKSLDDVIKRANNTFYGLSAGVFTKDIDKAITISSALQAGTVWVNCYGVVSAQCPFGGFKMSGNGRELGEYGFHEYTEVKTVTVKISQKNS
Lamin A splicing = qHTS Assay for Modulators of Lamin A Splicing; 200,000 tested, 0.01% active; HeLa LMNA splicing GFP/RFP minigene ratio, 48 h; Potency, µM (highest dose often 46.1 µM), without a hit: at the highest dose ratio change, negative = inhibition, hits mostly inhibitors; active = well fitted inhibition curve with a large enough effect in the signal ratio, with a control signal flat, not every such curve was filed as active; inconclusive = small, poorly fitted or top-dose-only effect, or effect the other way, or a change in a side signal; the % refers to the signal ratio; also: potency is read from the fitted curve at half-maximal effect; % is scaled to controls: 0 for no effect and ±100 for the full control effect
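S3 HeLa cells stably expressing lamin A-EGFP splicing minigene plus DsRed2, 600 cells/well, 48 h compound exposure at 37C. Laser-scanning cytometry; analysed as GFP (500-530 nm)/RFP (575-640 nm) total intensity ratio; 0.5% DMSO vehicle.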
G9a inh = qHTS Assay for Inhibitors of Histone Lysine Methyltransferase G9a | Histone-lysine N-methyltransferase EHMT2 (Homo sapiens), Q96KQ7 | G9a H3K9 monomethylation, AlphaScreen, 2 h | Potency, µM (highest dose often 102 µM), inactives show at the highest dose activity, negative = inhibition, actives largely listed as inhibitors | 350,000 tested, 8.8% active; also: potency is read from the fitted curve at half-maximal effect; % is scaled to controls: 0 for no effect and ±100 for the full control effect; nearly all actives have a fitted effect of over 75% in size
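Chemiluminescent proximity detection of H3K9 monomethylation, read after 10 min bead incubation in the dark. Reaction: 20 nM G9a, 500 nM biotin-H3K9 peptide, 20 uM SAM cofactor, 2 h, room temperature, following 15 min enzyme-compound preincubation.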
Sfp inh = qHTS Assay for Inhibitors of Bacillus subtilis Sfp phosphopantetheinyl transferase (PPTase) | 4'-phosphopantetheinyl transferase ffp (Bacillus subtilis), Q9F4F7 | Biochemical Sfp PPTase activity, qHTS | Potency, µM, for inactives: largest response in the series, negative = inhibition, hits mostly inhibitors | 310,000 tested, 3.5% active | AID 1490, 2009;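 also: the enzyme is Sfp with the accession as filed and its product quenches rhodamine fluorescence; potency is read from the fitted curve at half-maximal effect; 0% = enzyme reaction without inhibitor and -100% = no enzyme wells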
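Reaction rates are the 30-min fluorescence difference (ex 525, em 598 nm) in wells containing 15 nM Sfp, 5 uM rhodamine-CoA and 12.5 uM BHQ-2-YbbR at pH 7.6 with 10 mM MgCl2.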
* = called active by the depositor; [ ] = dose if it differs, or a comment. Rows were chosen to be rich in hits. Some 13% of all compounds tested hit in one or more screens of this group. Unless noted, calls follow the shape of the dose curve; as a rule, active = well fitted curve in the direction sought with a large enough effect; inconclusive = small, poorly fitted or top-dose-only effect, or another doubt; inactive = no such curve, though single readings can be large; an effect the other way counts as inactive or inconclusive.

For C=CCOC(=O)c1[nH]c2c(c1C)C(=O)CC(c1ccco1)C2 (configuration not stated) the results were miR-21 act 16%, JMJD2E inh -25%, ALDH1A1 inh inconclusive, Lamin A splicing inconclusive, G9a inh inconclusive and Sfp inh inconclusive.
For CCOC(=O)c1cc2c(=O)n3ccccc3nc2n(CCCOC)c1=NC(=O)c1cccnc1 the results were miR-21 act 0%, JMJD2E inh -5%, ALDH1A1 inh inconclusive, Lamin A splicing -5%, G9a inh 10µM* and Sfp inh -6%.
Cc1c(NC(=S)NC(=O)c2cccc(Br)c2)c(=O)n(-c2ccccc2)n1C was read as miR-21 act 10% and Sfp inh -9%.
`O=C(NCCSc1c[nH]c2ccccc12)c1ccc(Br)o1` gave miR-21 act -10%, JMJD2E inh -3%, ALDH1A1 inh -11%, Lamin A splicing inconclusive, G9a inh 79µM* and Sfp inh 10%.
Screening O=C(NCc1ccncc1)C1=NN(c2ccccc2)C(=O)CC1 returned miR-21 act 1%, JMJD2E inh -3%, ALDH1A1 inh inconclusive, Lamin A splicing -2%[46 µM], G9a inh 25µM* and Sfp inh 13%.
`Cc1cc(C(F)F)n2ncc(C(=O)NCc3ccc(F)cc3)c2n1` gave miR-21 act 0%, JMJD2E inh -12% and Sfp inh -6%.
For Cc1cccc(-c2noc(CN(C(=O)c3ccccc3Cl)C(C)C)n2)c1 the results were miR-21 act 7% and G9a inh 4%[59 µM].
For COc1cc(OC)c(NC(=O)c2cc3c(s2)-c2ccc(Cl)cc2SC3)cc1Cl the results were miR-21 act -20% and G9a inh 10%[59 µM].
`CCCCCCCCCCCCCCCC(=O)OCC(COP(=O)(O)O)OC(=O)CCCCCCCCCCCCCCC` (configuration not stated) gave JMJD2E inh 15%, ALDH1A1 inh 0%, G9a inh 30%[59 µM] and Sfp inh 9%.
Screening COc1ccc(-c2nc3n(n2)C(=O)CC(c2ccco2)S3)cc1 (configuration not stated) returned miR-21 act -16%, JMJD2E inh -11%, ALDH1A1 inh inconclusive, Lamin A splicing inconclusive, G9a inh 2.2µM* and Sfp inh inconclusive.
Screening COCCNC(=O)/C(C#N)=C/c1c(N2CCN(c3ccc(OC)cc3)CC2)nc2c(C)cccn2c1=O returned miR-21 act 0%, G9a inh 28µM* and Sfp inh -13%.
CCS(=O)(=O)N1CCN(c2ccccc2F)CC1 was read as miR-21 act 1%, JMJD2E inh -5%, ALDH1A1 inh 1%, Lamin A splicing 9%, G9a inh inconclusive and Sfp inh 8%.
Screening CC1CCCN(CCOCCOc2ccc(Cl)cc2Br)C1 (configuration not stated) returned miR-21 act 7%, JMJD2E inh -30%, ALDH1A1 inh -7%, Lamin A splicing -8%, G9a inh inconclusive and Sfp inh inconclusive.
For CCC(C)(C)n1nnnc1C(c1cc2ccc(C)cc2[nH]c1=O)N(Cc1cccnc1)Cc1ccco1 (configuration not stated) the results were miR-21 act 0%, JMJD2E inh inconclusive, ALDH1A1 inh inconclusive, Lamin A splicing inconclusive, G9a inh 50µM* and Sfp inh -18%.
Screening Cc1cc(C)nc(S/C=C/C(=O)c2ccccc2F)n1 returned miR-21 act -68%, JMJD2E inh -4%, G9a inh 14µM* and Sfp inh -29%.
CC(=O)O/C(=C\c1cn(C(C)=O)c2ccccc12)C(=O)O was read as miR-21 act -2%, JMJD2E inh -19%, G9a inh 35µM* and Sfp inh -15%.

Assay outcomes (PubChem)
